A number with no mark means an inactive call. Inconclusive results are not listed. Calls of active or inactive are those of the source. Unless noted, calls come from the whole dose curve; as a rule, active = well fitted curve in the direction sought with a large enough effect; inconclusive = small, poorly fitted or top-dose-only effect, or another doubt; inactive = no such curve, though single readings can be large; an effect the other way counts as inactive or inconclusive. Where a SMILES comes first, the peptide text is derived from it. Bridges are numbered along the chain shown (N, C = ends). [ ]: non-standard residue; d: D form. The star is where a group is joined. X1 = CC[C@@H](C)[C@@H](N)C1=N[C@H](C(=O)*)CS1; d(aIle) = CC[C@H](C)[C@@H](N)C(=O)O; dOrn = NCCC[C@@H](N)C(=O)O

Assay [1] is described as follows: Drug repurposing screens with cells derived from glioblastoma tumor samples (AID 1345199). For activity, negative = cell killing: % is set by controls: 0 for no effect and ±100 for the full control effect. Note: nearly all actives have a fitted effect of over 40% in size. Note: potency is the fitted concentration of half-maximal effect. The conditions noted are these: GBM patient neurospheres viability, ATP luminescence, 48 h. The procedure, abridged:
(§1)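 Four patient lines of CD133+ GBM neurospheres were screened at several concentrations; hits were retested in those lines plus three slower-growing GBM lines, using 48-hour treatment and ATP-based viability.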

The test system of a further assay is OV90. As to the kind of experiment: Primary qHTS to identify gynecologic anti-cancer compounds using libraries of approved drugs and bioactive compounds (AID 1345084). Note: % is set by controls: 0 for no effect and ±100 for the full control effect; nearly all actives have a fitted effect of over 55% in size. The conditions noted are these: Gynecologic cancer cell panel viability, ATPlite luminescence, 48 h; series mostly up to 57.5 µM. In outline: (§2)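 Cell viability after 48 h drug treatment, ATPlite luminescence readout; five doses.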

The subject of a further assay is PA-1. The description is as above. Conditions: Gynecologic cancer cell panel viability, ATPlite luminescence, 48 h; series mostly up to 57.5 µM. The procedure, abridged: as §2
In another assay the test system is SKOV3. The assay is described as above. Conditions: Gynecologic cancer cell panel viability, ATPlite luminescence, 48 h; series mostly up to 57.5 µM. The procedure, abridged:
as §2

The test system of a further assay is Tov-21-G. The assay is described as above. The conditions noted are these: Gynecologic cancer cell panel viability, ATPlite luminescence, 48 h; series mostly up to 57.5 µM. In outline:
as §2

A further assay concerns Tov112D. Described as above. The conditions noted are these: Gynecologic cancer cell panel viability, ATPlite luminescence, 48 h; series mostly up to 57.5 µM. The procedure, abridged: as §2
A further assay concerns astro (control astrocytes). The assay is described as follows: Drug repurposing screens with cells derived from glioblastoma tumor samples (AID 1345199). For activity, negative = cell killing: % is set by controls: 0 for no effect and ±100 for the full control effect. Note: nearly all actives have a fitted effect of over 40% in size. Note: potency is the fitted concentration of half-maximal effect. The conditions noted are these: viability, ATP luminescence, 48 h; series mostly up to 45.9 µM. The procedure, abridged:
as §1

Assay [2] addresses Nuclear receptor subfamily 1 group I member 2 (Rattus norvegicus) (UniProt Q9R1A7). As to the kind of experiment: qHTS assay for small molecule activators of the rat pregnane X receptor (rPXR) signaling pathway (AID 651751; call rule not given here; note: 0% is about no effect). Conditions: rPXR reporter cells, luciferase (One-Glo), 24 h.
Assay [3] is described as follows: qHTS assay for small molecule activators of the human pregnane X receptor (PXR) signaling pathway (AID 720659; call rule not given here; note: 0% is about no effect).
[4] abbreviates: at 20 µM (top of the series), tumour line C.
Where [5] appears, read: at 46.1 µM (top of the series), tumour line C.
[6] abbreviates: at 45.9 µM (top of the series), tumour line B.
Setting [7] is: at 45.9 µM (top of the series), tumour line D.
The mark [8] stands for this setting: at 21.2 µM (top of the series), tumour line B.
Setting [9] is: at 21.2 µM (top of the series), tumour line D.
The mark [10] stands for this setting: at 46 µM (top of the series), tumour line A.

Chain of Nuclear receptor subfamily 1 group I member 2 (Rattus norvegicus) (Q9R1A7 whole entry, looked up): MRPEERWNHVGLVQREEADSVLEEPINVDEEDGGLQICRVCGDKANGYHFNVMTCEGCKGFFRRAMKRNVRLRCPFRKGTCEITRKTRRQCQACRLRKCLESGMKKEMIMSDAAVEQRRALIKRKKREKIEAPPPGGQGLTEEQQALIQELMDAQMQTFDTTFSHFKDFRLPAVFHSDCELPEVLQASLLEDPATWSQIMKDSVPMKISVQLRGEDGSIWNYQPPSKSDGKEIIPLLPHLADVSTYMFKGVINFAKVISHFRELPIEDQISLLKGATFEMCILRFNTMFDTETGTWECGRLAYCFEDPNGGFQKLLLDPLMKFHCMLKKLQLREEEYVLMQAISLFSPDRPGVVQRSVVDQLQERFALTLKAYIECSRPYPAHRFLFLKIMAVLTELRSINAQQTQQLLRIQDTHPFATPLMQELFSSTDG

Take `COc1ccc2c(c1)N(C[C@H](C)CN(C)C)c1ccccc1S2`: in assay [1] (setting [4]), the activity, negative = cell killing was 13%. Besides, the Potency was 4.47 µM (active) in assay [1] (tumour line A) and 12.6 µM (active) in [1] (tumour line D).

With `C=C1CC[C@H](O)CC1=C/C=C1\CCC[C@]2(C)[C@@H]([C@H](C)/C=C/[C@H](C)C(C)C)CC[C@@H]12`, the Potency entry in the assay on OV90, with PA-1 and with Tov-21-G was “inactive” each time. For the same molecule, the molecule was called inactive in the assay with SKOV3 and in the assay with Tov112D. For the same molecule, the activity, negative = cell killing in assay [1] (setting [5]) is 6.83%. The Potency in assay [1] (tumour line A) was 10 µM (active).

Turning to `CC(C)=CCC/C(C)=C/CC/C(C)=C/CC/C(C)=C/CC1=C(C)C(=O)c2ccccc2C1=O`, the activity, negative = cell killing in assay [1] (setting [6]) was -29.7%. Besides, the Potency was 10 µM (active) in assay [1] (tumour line A) and 23.1 µM (active) in assay [1] (tumour line C).

Take `C/C(=C\C(=O)OCCCCCCCCC(=O)O)C[C@@H]1OC[C@H](C[C@@H]2O[C@H]2[C@@H](C)[C@H](C)O)[C@@H](O)[C@H]1O`: the Potency entry in the assay on OV90, in the assay on PA-1, in the assay with Tov-21-G and in the assay with astro was “inactive” throughout. In the assay on Tov112D, the result was inactive. In addition, the activity, negative = cell killing in [1] (setting [6]) was -19.6%; in assay [1] (setting [7]), -9.28%; in assay [1] (setting [5]) it was -21.4%.

Turning to `CCN(CC)CCOCCOC(=O)C(CC)(CC)c1ccccc1`, the Potency entry with PA-1 and in the assay with Tov-21-G was “inactive” throughout. The molecule was classed as inactive in the assay on SKOV3 and in the assay with Tov112D. Moreover, the activity, negative = cell killing in [1] (setting [5]) was -23.4%. The Potency in assay [1] (tumour line A) was 1.41 µM (active); in assay [1] (tumour line B), 14.1 µM (active); in [1] (tumour line D), 8.91 µM (active).

As for `CC(=O)Oc1cccc2c1C(=O)c1c(OC(C)=O)cc(C(=O)O)cc1C2=O`, the molecule was called inactive with Tov112D. Besides, the values for the activity, negative = cell killing in assay [1] (setting [6]) and in assay [1] (setting [7]) were -17.6% and -16.7%, respectively. In addition, the Potency entry with astro was “inactive”.

As for `CN(C)CCCSc1ccccc1NC(=O)/C=C/c1ccccc1`, the Potency result in the assay with PA-1, in the assay with Tov-21-G and with astro was “inactive” in each case. The call in the assay with SKOV3 and with Tov112D was inactive. Moreover, the activity, negative = cell killing in [1] (setting [6]) was -25.4%. Moreover, the Potency in [1] (tumour line A) is 10 µM (active).

With `C[C@]12CCC(=O)C[C@@H]1CC[C@@H]1[C@@H]2CC[C@]2(C)C=CC[C@@H]12`, the activity, negative = cell killing in [1] (setting [6]) was -7.67%; in [1] (setting [7]) it was -11.4%. Besides, the Potency in assay [1] (tumour line A) was 20 µM (active).

With `COC1[C@@H](O[C@@H]2O[C@H](C)[C@@H](O[C@H]3C[C@@](C)(O)[C@H](OC(=O)CC(C)C)[C@H](C)O3)[C@H](N(C)C)[C@H]2O)[C@@H](CC=O)C[C@@H](C)[C@@H](O)/C=C/C=C/C[C@@H](C)OC(=O)C[C@H]1OC(C)=O` (stereo partly specified), the activity, negative = cell killing was -1.06% in [1] (setting [4]), -12.1% in assay [1] (setting [8]) and -12.4% in assay [1] (setting [9]).

Take `C=C1[C@H](CO)[C@@H](O)C[C@@H]1n1cnc2c(=O)[nH]c(N)nc21`: the Potency result in the assay on OV90, in the assay on PA-1, in the assay with Tov-21-G and with astro was “inactive” in each case. The call in the assay on SKOV3 and with Tov112D was inactive. In addition, the values for the activity, negative = cell killing in [1] (setting [6]) and in assay [1] (setting [5]) were -13.2% and -24%, respectively.

Turning to `CCOC(=O)C1=C(COCCN)NC(C)=C(C(=O)OC)C1c1ccccc1Cl` (stereo unspecified), in assay [1] (setting [6]), the activity, negative = cell killing was -28.9%. For the same molecule, the Potency in [1] (tumour line A) was 11.2 µM (active).

Take `CC(C)(C)c1ccc(CN2CCN(C(c3ccccc3)c3ccc(Cl)cc3)CC2)cc1` (stereo unspecified): the Potency result with OV90, in the assay on PA-1 and in the assay with Tov-21-G was “inactive” in each case. The molecule was called inactive in the assay on SKOV3 and in the assay on Tov112D. Besides, the Potency in the assay on astro was 35.5 µM (active).

As for `O=C(OCc1ccccc1)c1ccc(O)cc1`, the Potency result in the assay with OV90, in the assay with PA-1, with Tov-21-G and in the assay on astro was “inactive” in each case. Further, the molecule was classed as inactive (in the assay on SKOV3; with Tov112D; in [3]). The activity, negative = cell killing in [1] (setting [6]) was -16.7%; in [1] (setting [7]), -12.6%; in assay [1] (setting [5]), 10.4%. Further, in assay [2], the max response is 2.15%.

For `COc1cc(C)c(/C=C/C(C)=C/C=C/C(C)=C/C(=O)O)c(C)c1C`, the activity, negative = cell killing in [1] (setting [6]) is -16.3%; in assay [1] (setting [7]), 8.72%; in [1] (setting [5]), -9.52%.

Regarding `Cc1c(Cl)cccc1Nc1ncccc1C(=O)O`, the activity, negative = cell killing in assay [1] (setting [6]) was -16.8%; in assay [1] (setting [7]), -17%.

For `NC[C@@H]1O[C@H](O[C@H]2[C@@H](O)[C@H](O[C@@H]3[C@@H](O)[C@H](N)C[C@H](N)[C@H]3O[C@H]3O[C@H](CO)[C@@H](O)[C@H](O)[C@H]3N)O[C@@H]2CO)[C@H](N)[C@@H](O)[C@@H]1O`, the activity, negative = cell killing in assay [1] (setting [6]) was -4.51%; in [1] (setting [7]), -15.7%; in assay [1] (setting [10]), -10.6%; in assay [1] (setting [5]) it was -32.1%.

With `CC(C)(C)c1ccc2c(S(=O)(=O)O)c(C(C)(C)C)ccc2c1`, the activity, negative = cell killing is 0.454% in [1] (setting [6]); 6.66% in assay [1] (setting [7]); -27.1% in assay [1] (setting [10]); -16.6% in [1] (setting [5]); -24.2% in assay [1] (at 91.6 µM (top of the series), tumour line B); -20.7% in assay [1] (at 91.6 µM (top of the series), tumour line D). Besides, in [1] (at 99.2 µM (top of the series), tumour line C), the activity, negative = cell killing was -7.16%. In addition, in the assay on astro, the Potency result is “inactive”.

On to `OC1OC[C@@H](O)[C@H](O)[C@@H]1O` (stereo partly specified), for which the activity, negative = cell killing was -0.633% in assay [1] (setting [6]), 10.5% in assay [1] (setting [7]), -6.9% in assay [1] (setting [10]) and 14.5% in [1] (setting [5]).

Consider `CC/C(=C(/CC)c1ccc(OP(=O)(O)O)cc1)c1ccc(OP(=O)(O)O)cc1`, for which the activity, negative = cell killing in assay [1] (setting [6]) was -16%; in assay [1] (setting [7]), -11.4%; in assay [1] (setting [10]) it was -22.6%; in [1] (setting [5]), -17.3%.

In the case of `CCC(=O)OC(OP(=O)(CCCCc1ccccc1)CC(=O)N1C[C@H](C2CCCCC2)C[C@H]1C(=O)O)C(C)C` (stereo partly specified), the activity, negative = cell killing in [1] (setting [6]) is -7.98%; in [1] (setting [7]), -19.4%; in [1] (setting [10]), -12.6%; in assay [1] (setting [5]), -19%.

For the molecule `CC[C@@H](C)[C@@H](N)C1=N[C@H](C(=O)N[C@@H](CC(C)C)C(=O)N[C@@H](CCC(=O)O)C(=O)N[C@@H](C(=O)N[C@@H]2CCCCNC(=O)[C@@H](CC(N)=O)NC(=O)[C@@H](CC(=O)O)NC(=O)[C@@H](Cc3cnc[nH]3)NC(=O)[C@@H](Cc3ccccc3)NC(=O)[C@@H]([C@H](C)CC)NC(=O)[C@@H](CCCN)NC2=O)[C@@H](C)CC)CS1` (X1-LE[d(aIle)][dK][dOrn][dI][dF][dH][dD][dN]; lactam 4-C), the activity, negative = cell killing is 4.06% in [1] (setting [4]); -2.34% in [1] (setting [8]); -0.888% in assay [1] (setting [9]); -20.3% in assay [1] (at 21.3 µM (top of the series), tumour line A); -12.2% in assay [1] (setting [6]); -10.9% in assay [1] (setting [7]). For the same molecule, the results for the activity, negative = cell killing in [1] (setting [10]) and in assay [1] (setting [5]) were -25% and 23.1%, respectively. Moreover, the Potency entry in the assay with astro was “inactive”.

Source of the values: PubChem BioAssay (NCATS).
